Reference: the supplement of paper PMC10849652
Of roughly 7,900 targets only a part is listed; those with a hit were picked by preference. About 0.6% of all pairs of compound and target were hits.

compound: c1cn2cc(-c3ccc4cn[nH]c4c3)nc(Nc3ccc(N4CCOCC4)cc3)c2n1 [entospletinib]; assay: log2 fold change, soluble protein after heating vs DMSO (PISA); higher = thermal stabilisation; K562 cells, 10 uM, 30 min; active = over 0.2 and 3.5 SD of the protein, either way, in both replicates (recomputed)
Outline: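 K562 cells at 2×10^6 cells/mL were exposed to 10 μM compound for 30 min, then aliquots were heated for 3 min across 48°C-58°C, pooled, and extracted in PBS containing 0.5% NP-40 at 4°C. The supernatant after 21,000xg for 90 min was taken as soluble protein and measured by TMTpro 16plex LC-MS/MS with channel sums equalised. Thermal stability is reported relative to control samples, with values from duplicates. Fold changes are given on a log2 scale.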

Sequence of UniProt P52701 (P52701 whole entry, looked up): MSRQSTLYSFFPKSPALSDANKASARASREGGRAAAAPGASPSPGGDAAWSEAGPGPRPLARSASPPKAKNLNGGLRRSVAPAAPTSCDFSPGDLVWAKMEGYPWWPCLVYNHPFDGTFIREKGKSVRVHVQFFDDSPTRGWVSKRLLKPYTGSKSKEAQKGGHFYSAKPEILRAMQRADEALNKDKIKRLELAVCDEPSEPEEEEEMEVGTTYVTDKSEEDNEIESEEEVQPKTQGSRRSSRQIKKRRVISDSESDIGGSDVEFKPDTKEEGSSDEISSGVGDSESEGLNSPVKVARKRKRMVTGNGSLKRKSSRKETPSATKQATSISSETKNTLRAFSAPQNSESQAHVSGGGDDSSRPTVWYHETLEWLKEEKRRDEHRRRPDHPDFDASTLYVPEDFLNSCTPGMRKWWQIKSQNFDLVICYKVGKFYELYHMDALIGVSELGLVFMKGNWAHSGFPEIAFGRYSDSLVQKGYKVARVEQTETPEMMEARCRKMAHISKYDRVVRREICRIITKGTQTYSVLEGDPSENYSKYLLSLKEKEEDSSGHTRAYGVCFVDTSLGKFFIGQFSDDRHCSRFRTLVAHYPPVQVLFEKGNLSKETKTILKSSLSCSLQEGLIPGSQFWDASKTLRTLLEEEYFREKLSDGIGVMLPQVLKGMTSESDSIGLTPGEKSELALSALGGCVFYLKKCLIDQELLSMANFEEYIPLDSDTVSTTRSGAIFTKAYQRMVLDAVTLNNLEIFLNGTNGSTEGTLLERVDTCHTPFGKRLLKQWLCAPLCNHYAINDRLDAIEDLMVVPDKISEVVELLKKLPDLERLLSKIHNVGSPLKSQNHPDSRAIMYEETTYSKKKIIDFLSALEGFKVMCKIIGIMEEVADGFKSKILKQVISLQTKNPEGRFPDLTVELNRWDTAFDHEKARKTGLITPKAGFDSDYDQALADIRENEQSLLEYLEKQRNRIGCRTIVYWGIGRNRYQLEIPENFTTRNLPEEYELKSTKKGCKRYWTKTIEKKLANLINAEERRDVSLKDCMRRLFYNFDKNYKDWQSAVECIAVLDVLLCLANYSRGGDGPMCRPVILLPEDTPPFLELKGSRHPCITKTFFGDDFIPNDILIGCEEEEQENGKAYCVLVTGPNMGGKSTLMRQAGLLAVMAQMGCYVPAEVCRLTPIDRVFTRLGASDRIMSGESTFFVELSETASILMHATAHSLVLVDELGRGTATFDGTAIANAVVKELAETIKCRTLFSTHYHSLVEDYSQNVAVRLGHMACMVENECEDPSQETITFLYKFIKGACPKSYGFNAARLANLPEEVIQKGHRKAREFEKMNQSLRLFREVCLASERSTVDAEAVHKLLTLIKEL
Sequence of UniProt Q9BRP4 (Q9BRP4 whole entry, looked up): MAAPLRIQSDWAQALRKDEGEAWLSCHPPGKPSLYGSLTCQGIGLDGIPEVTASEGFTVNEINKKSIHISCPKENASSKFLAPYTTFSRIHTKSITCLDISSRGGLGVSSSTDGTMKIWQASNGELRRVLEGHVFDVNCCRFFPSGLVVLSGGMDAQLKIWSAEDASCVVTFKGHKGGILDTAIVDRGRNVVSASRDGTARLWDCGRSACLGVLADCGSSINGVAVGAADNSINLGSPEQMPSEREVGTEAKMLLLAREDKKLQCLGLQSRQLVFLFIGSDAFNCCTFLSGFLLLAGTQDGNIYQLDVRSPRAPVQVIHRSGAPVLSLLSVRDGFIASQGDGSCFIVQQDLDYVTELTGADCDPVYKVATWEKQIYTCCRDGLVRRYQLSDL
Sequence of UniProt P55786 (P55786 whole entry, looked up): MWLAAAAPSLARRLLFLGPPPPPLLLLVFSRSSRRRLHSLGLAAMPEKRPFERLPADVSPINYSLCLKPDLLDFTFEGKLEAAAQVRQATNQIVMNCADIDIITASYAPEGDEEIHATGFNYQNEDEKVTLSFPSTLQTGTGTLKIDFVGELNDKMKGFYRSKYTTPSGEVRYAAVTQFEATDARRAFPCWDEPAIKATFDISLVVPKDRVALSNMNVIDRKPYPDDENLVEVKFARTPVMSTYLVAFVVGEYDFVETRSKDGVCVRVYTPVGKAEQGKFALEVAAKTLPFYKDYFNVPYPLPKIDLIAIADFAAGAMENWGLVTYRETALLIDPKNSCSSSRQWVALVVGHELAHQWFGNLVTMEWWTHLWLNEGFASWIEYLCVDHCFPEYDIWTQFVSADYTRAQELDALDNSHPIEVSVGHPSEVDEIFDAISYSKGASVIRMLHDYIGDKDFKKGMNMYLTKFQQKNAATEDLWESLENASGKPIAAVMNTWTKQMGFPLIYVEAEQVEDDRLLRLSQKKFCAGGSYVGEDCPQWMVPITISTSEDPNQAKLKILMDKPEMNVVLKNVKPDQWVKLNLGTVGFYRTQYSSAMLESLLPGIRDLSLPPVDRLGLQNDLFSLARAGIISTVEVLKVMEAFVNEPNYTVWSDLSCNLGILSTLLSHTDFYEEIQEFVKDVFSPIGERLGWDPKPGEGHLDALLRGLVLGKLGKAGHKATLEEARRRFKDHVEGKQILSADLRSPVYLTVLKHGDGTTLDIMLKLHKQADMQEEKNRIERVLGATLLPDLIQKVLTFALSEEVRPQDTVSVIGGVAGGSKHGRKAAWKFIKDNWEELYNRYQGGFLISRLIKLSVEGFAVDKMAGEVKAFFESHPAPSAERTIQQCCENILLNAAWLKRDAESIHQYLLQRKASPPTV
Sequence of UniProt P22059 (P22059 whole entry, looked up): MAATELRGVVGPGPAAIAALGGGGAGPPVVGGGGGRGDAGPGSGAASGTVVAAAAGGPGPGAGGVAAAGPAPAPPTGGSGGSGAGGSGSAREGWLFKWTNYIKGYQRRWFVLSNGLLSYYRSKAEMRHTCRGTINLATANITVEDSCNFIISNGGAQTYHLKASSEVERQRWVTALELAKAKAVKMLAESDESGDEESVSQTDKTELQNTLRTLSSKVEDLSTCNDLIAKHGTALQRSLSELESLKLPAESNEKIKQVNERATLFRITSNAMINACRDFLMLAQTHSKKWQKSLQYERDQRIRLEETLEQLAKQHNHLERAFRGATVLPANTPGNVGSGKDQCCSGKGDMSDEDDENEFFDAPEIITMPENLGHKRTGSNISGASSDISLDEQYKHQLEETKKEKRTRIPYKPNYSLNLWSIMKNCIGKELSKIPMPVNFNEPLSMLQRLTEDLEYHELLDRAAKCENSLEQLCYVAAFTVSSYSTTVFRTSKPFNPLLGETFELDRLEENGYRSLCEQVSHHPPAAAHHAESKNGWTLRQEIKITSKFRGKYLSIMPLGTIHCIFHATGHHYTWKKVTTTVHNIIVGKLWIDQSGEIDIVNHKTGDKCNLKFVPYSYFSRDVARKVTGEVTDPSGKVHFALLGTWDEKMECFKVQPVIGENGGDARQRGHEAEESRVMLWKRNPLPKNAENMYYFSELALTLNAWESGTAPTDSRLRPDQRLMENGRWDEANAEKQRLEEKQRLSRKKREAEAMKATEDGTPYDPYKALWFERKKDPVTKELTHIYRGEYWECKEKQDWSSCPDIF
Sequence of UniProt Q8WUY8 (Q8WUY8 whole entry, looked up): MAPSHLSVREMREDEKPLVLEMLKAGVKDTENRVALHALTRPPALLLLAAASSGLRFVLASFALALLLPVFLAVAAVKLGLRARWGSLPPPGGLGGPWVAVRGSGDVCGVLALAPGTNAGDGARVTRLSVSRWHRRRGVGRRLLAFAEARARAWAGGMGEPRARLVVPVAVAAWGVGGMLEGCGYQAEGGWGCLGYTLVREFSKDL
Sequence of UniProt Q9NXX6 (Q9NXX6 whole entry, looked up): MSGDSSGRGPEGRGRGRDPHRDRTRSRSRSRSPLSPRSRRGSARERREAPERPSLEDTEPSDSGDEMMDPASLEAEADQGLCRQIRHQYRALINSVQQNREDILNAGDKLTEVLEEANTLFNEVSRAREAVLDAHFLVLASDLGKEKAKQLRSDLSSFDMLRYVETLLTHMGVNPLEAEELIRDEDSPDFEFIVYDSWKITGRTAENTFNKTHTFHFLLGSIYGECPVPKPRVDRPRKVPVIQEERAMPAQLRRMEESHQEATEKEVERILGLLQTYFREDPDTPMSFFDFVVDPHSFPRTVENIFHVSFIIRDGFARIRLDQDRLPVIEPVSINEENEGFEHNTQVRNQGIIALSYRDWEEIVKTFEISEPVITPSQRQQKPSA
Sequence of UniProt Q9UBD5 (Q9UBD5 whole entry, looked up): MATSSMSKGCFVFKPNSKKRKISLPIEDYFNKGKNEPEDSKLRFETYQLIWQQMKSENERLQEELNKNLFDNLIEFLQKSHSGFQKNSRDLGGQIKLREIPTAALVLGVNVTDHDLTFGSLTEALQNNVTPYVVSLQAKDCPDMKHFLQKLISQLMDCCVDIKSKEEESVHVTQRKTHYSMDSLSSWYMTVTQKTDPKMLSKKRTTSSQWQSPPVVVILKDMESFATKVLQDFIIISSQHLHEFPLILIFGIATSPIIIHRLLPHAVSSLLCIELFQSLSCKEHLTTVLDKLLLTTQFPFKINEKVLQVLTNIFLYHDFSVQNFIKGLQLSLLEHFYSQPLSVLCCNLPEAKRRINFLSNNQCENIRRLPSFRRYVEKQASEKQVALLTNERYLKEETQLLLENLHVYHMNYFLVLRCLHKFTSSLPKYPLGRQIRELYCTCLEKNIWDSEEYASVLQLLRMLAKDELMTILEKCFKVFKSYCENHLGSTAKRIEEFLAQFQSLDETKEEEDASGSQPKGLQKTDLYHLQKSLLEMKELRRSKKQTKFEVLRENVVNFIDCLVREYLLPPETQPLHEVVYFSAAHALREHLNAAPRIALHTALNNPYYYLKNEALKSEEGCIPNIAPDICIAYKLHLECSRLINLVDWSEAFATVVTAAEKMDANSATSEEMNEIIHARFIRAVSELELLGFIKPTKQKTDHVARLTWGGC
Sequence of UniProt P49914 (P49914 whole entry, looked up): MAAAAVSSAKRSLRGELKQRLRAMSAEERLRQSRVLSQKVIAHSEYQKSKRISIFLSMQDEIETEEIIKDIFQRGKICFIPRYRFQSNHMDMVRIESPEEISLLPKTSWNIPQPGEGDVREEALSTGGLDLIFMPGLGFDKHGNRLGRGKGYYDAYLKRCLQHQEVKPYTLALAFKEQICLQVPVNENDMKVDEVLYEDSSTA

log2 fold change, inactive:
MRPS12 (UniProt O15235) 0.15
OSTC (UniProt Q9NRP0) 0.034
NSMCE4A (UniProt Q9NXX6) -0.048
MTHFS (UniProt P49914) 0.127
NAT14 (UniProt Q8WUY8) 0.007
ORC3 (UniProt Q9UBD5) -0.144
NPEPPS (UniProt P55786) -0.007
OSBP (UniProt P22059) -0.013
MSH6 (UniProt P52701) -0.053
PAAF1 (UniProt Q9BRP4) -0.023
NNMT (UniProt P40261) 0.042
NFATC3 (UniProt Q12968) 0.153
